Consider 37 compounds from PubChem BioAssay (NCI).

The panel holds about 79,000 compounds, 15% with a hit somewhere; the sample as a whole holds those more often. Values without a mark were called inactive. The source made the active and inactive calls. No stated cut-off is given here; in the data, active means growth inhibition above about 70%; inactive means the rest. Where a SMILES comes first, the peptide text is derived from it.

A short description of assay [1]: NCI Yeast Anticancer Drug Screen. Data for the rad50 strain (AID 155).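 Further: 0% = growth of vehicle-only cultures of the same strain.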 The following applies: S. cerevisiae rad50 strain growth inhibition; at 50.0 µM; stronger effect = higher value. The method, boiled down:
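Genetically altered yeast (DNA repair pathway); compound treatment; growth inhibition vs vehicle ctrl.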

The nature of assay [2]: NCI Yeast Anticancer Drug Screen. Data for the mec2-1 strain (AID 157). The settings on record: S. cerevisiae mec2-1 strain, at 50.0 µM, stronger effect = higher value. The method, boiled down:
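Growth inhibition is read against vehicle-treated controls after compound exposure of the mec2-1 yeast strain, which is defective in DNA damage repair or cell cycle control.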

Assay [3] can be described thus: NCI Yeast Anticancer Drug Screen. Data for the sgs1 mgt1 strain (AID 161).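 Further: 0% = growth of cultures given vehicle only.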 The following applies: S. cerevisiae sgs1 mgt1 strain, at 50.0 µM, stronger effect = higher value. The method, boiled down:
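Growth of a repair-deficient yeast mutant was monitored after compound treatment and expressed as inhibition relative to vehicle-treated cultures.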

Assay [4] can be described thus: NCI Yeast Anticancer Drug Screen. Data for the cln2 rad14 strain (AID 165).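 Further: 0% = growth equal to vehicle treated cultures.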 The settings on record: S. cerevisiae cln2 rad14 strain, at 50.0 µM, stronger effect = higher value. Summed up:
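Growth inhibition, relative to vehicle-treated controls, is the read-out. The test organism is a yeast strain with defined genetic alterations, cln2 rad14.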

Assay [5] is described as follows: NCI Yeast Anticancer Drug Screen. Data for the bub3 strain (AID 167). The settings on record: S. cerevisiae bub3 mutant strain, at 50.0 µM, stronger effect = higher value. Summed up:
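Yeast carrying a defined mutation is treated with each compound, and growth is compared with that of vehicle-exposed cells to give inhibition.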

Assay [6] can be described thus: NCI Yeast Anticancer Drug Screen. Data for the mlh1 rad18 strain (AID 175). The settings on record: S. cerevisiae mlh1 rad18 strain growth inhibition; at 50.0 µM; stronger effect = higher value. Summed up: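 Cells of a genetically altered yeast strain, deficient in DNA damage repair, were treated with compound. Their growth was then compared with that of vehicle-treated cultures to give inhibition.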

`Sc1ccc2ccccc2c1`: the growth inhibition was 12.4% in assay [1]; 9.15% in assay [2]; -23.3% in assay [3]; -38.4% in assay [4]; -17.1% in assay [5]; -30.4% in assay [6].
Consider `CCOC(=O)CC(=O)c1sc(SC)c(C#N)c1N`, for which the growth inhibition in assay [1] is -8%; in assay [2], -9.6%; in assay [3], -10.2%; in assay [4], -2%; in assay [5], 1.6%; in assay [6], 1.6%.
For the compound `Nc1ccc(N2CCN(c3ccc(N)cc3)CC2)cc1`, the growth inhibition in assay [1] was 12.2%; in assay [2], -9.95%; in assay [3] it was 16%; in assay [4], 10.2%; in assay [5], 12.3%; in assay [6], 15.8%.
As for `O=S(O)CCCCSSCC(O)CO` (configuration not stated), the growth inhibition in assay [1] was 22.5%; in assay [2], 9.65%; in assay [3], 15.2%; in assay [4], 63.5%; in assay [5] it was 24.1%; in assay [6], 13.7%.
Consider `Clc1ncc(-c2ccccc2)nc1Cl`, for which the growth inhibition in assay [1] was 49.5%; in assay [2] it was 11.4%; in assay [3] it was 0.6%; in assay [4] it was 1.25%; in assay [5], 1.75%; in assay [6], 14.9%.
For the compound `CCO/C=C(/C#N)C(=O)OCC`, the growth inhibition in assay [1] is -6.8%; in assay [2], -11.9%; in assay [3], -20.3%; in assay [4], -27.6%; in assay [5] it was -14.3%; in assay [6], 0.85%.
`O=C1NC(=O)C2(N1)c1ccccc1-c1ccc(Br)cc12` (configuration not stated): the growth inhibition is -2.85% in assay [1]; -8.9% in assay [2]; -0.2% in assay [3]; -20.4% in assay [4]; 0.15% in assay [5]; -2.7% in assay [6].
Consider `NC(=O)C1CC(O)CN1C(=O)c1cccnc1` (configuration not stated), for which the growth inhibition in assay [1] was 11.2%; in assay [2] it was 19.8%; in assay [3], 15.3%; in assay [4], -7%; in assay [5], 8.9%; in assay [6], 5.35%.
Consider `CC(C)CNCCCC(C)Nc1ccnc2cc(Cl)ccc12` (configuration not stated), for which the growth inhibition in assay [1] is 11.3%; in assay [2], -1.45%; in assay [3], -2.25%; in assay [4], -2.95%; in assay [5], -15%; in assay [6] it was -9.65%.
Take `O=C(Nc1ccc(Cl)cc1)Nc1nnc2nc(CC(=O)c3ccc4ccccc4c3)c(=O)[nH]n12`: the growth inhibition was 12.9% in assay [1]; 9.45% in assay [2]; 2.2% in assay [3]; -16.3% in assay [4]; 21.8% in assay [5]; 1.3% in assay [6].
`COc1ccc2nccc(CO)c2c1`: the growth inhibition in assay [1] was 4.95%; in assay [2], -3.4%; in assay [3] it was -0.8%; in assay [4], -33.2%; in assay [5], 5.7%; in assay [6], 0.75%.
As to `CC(=O)CC(=O)Nc1cccc(C)n1`, the growth inhibition in assay [1] was -0.4%; in assay [2] it was -9.95%; in assay [3], -14.3%; in assay [4], 3.8%; in assay [5] it was 6.25%; in assay [6] it was 7.25%.
As for `CC(C#N)(CCl)OS(=O)(=O)CCCl` (configuration not stated), the growth inhibition in assay [1] was 37.4%; in assay [2] it was 21.4%; in assay [3] it was 6.4%; in assay [4] it was 16.9%; in assay [5] it was 48.7%; in assay [6], 25.4%.
Regarding `O=c1[nH]cnc2c1cnn2Cc1ccccc1`, the growth inhibition is 4.1% in assay [1]; -4.85% in assay [2]; 1.2% in assay [3]; 2.1% in assay [4]; 26.1% in assay [5]; 1.95% in assay [6].
As to `COc1ccccc1C1CC(c2ccccc2)=Nc2ccccc2S1` (configuration not stated), the growth inhibition is -3.95% in assay [1]; -45.2% in assay [2]; 1.25% in assay [3]; 5.95% in assay [4]; -30.8% in assay [5]; -1.05% in assay [6].
As to `CCOC(=O)OC1CC2CC(OC(=O)OCC)c3cccc(Br)c3C2c2ccccc21` (configuration not stated), the growth inhibition in assay [1] was 25.1%; in assay [2], 12.9%; in assay [3] it was 18.8%; in assay [4], 0.05%; in assay [5] it was -5.3%; in assay [6], 33.7%.
For the compound `COC(=O)CC1(CC(=O)O)SCCS1`, the growth inhibition in assay [1] was -13.6%; in assay [2], 4.3%; in assay [3] it was 11.5%; in assay [4], 2.9%; in assay [5], 13.5%; in assay [6] it was -8.25%.
With `CC(C)(C)NC1=NCCNC(c2ccccc2)=C1`, the growth inhibition in assay [1] is -33.5%; in assay [2], -52.2%; in assay [3], -19.4%; in assay [4] it was -4.65%; in assay [5] it was -30.8%; in assay [6] it was -23.9%.
As to `COc1cc(N=Nc2ccc(S(=O)(=O)O)cc2)ccc1N=Nc1ccc2c(S(=O)(=O)O)cccc2c1O`, the growth inhibition in assay [1] was 15%; in assay [2], -8.05%; in assay [3], 14.3%; in assay [4], 11.4%; in assay [5], 5.8%; in assay [6] it was 2.15%.
`CN(C)CCOC(=O)C(O)C1CCCCC1` (configuration not stated): the growth inhibition in assay [1] was -14.3%; in assay [2] it was 12.8%; in assay [3], 5.5%; in assay [4], 18.4%; in assay [5], 15.2%; in assay [6], -19.9%.
Regarding `COC(=O)/C(C#N)=C/c1ccc2c(c1)OCO2`, the growth inhibition is 12.4% in assay [1]; 7.65% in assay [2]; 16.1% in assay [3]; 11.2% in assay [4]; 35.9% in assay [5]; 28.2% in assay [6].
As to `O=C1OCc2cccc3c2-c2c1cccc2C(=O)OC3`, the growth inhibition in assay [1] is -3%; in assay [2], -5.7%; in assay [3], -4.8%; in assay [4] it was 16.2%; in assay [5] it was -12.5%; in assay [6], 6.7%.
For `O=[N+]([O-])c1ccc(Cl)c(OCCCBr)c1`, the growth inhibition in assay [1] was 10.3%; in assay [2], 39.5%; in assay [3] it was 48.6%; in assay [4], 14.9%; in assay [5], 57.2%; in assay [6], 70.3% (active).
For `CN(C)CC(O)CNC(=O)Nc1ccccc1` (configuration not stated), the growth inhibition in assay [1] is 0.6%; in assay [2] it was 14.2%; in assay [3], 12.7%; in assay [4], 0.35%; in assay [5], -0.05%; in assay [6], -42.8%.
Regarding `CC(C)CC(NC(=O)C(CCC(=O)O)NC(=O)CNC(=O)CNC(=O)C(CO)NC(=O)C(CC(C)C)NC(=O)C(NC(=O)C(CO)NC(=O)C(C)NC(=O)C(CCCNC(=N)N)NC(=O)C(C)NC(=O)CN)C(C)C)C(=O)NC(CC(=O)O)C(=O)NC(CCCNC(=N)N)C(=O)NC(Cc1c[nH]c2ccccc12)C(=O)NC(Cc1ccc(O)cc1)C(N)=O` (configuration not stated) (H-GARASVLSGGELDRWY-NH2; configuration not given here), the growth inhibition was 21.4% in assay [1]; -7.15% in assay [2]; 3.25% in assay [3]; 8.4% in assay [4]; -5.85% in assay [5]; 11.7% in assay [6].
Turning to `Cc1ccc(CSC(=S)NNc2ccccc2)cc1C`, the growth inhibition in assay [1] was -28.6%; in assay [2], -44.3%; in assay [3], -2.15%; in assay [4], -13.6%; in assay [5] it was -32.6%; in assay [6] it was -35.8%.
Consider `Cc1nn(C(=O)c2ccccn2)c(-c2ccccc2)c1N=Nc1ccc(S(=O)(=O)Nc2ncccn2)cc1`, for which the growth inhibition was 26.4% in assay [1]; -6% in assay [2]; 17.9% in assay [3]; 12.5% in assay [4]; 1.5% in assay [5]; 40.4% in assay [6].
In the case of `Cc1ccc(S(=O)(=O)/C(C#N)=C/n2c(=S)[nH]c3ccc([N+](=O)[O-])cc32)cc1`, the growth inhibition in assay [1] was -14.3%; in assay [2] it was -21.1%; in assay [3], -9.05%; in assay [4], -3.25%; in assay [5] it was -10.6%; in assay [6], 3.3%.
In the case of `C=C(c1ccccc1)c1cccc2ccccc12`, the growth inhibition in assay [1] is -2.45%; in assay [2], 3.45%; in assay [3] it was -4.9%; in assay [4] it was 19.9%; in assay [5], -11.7%; in assay [6], 6.55%.
As to `O=c1[nH]nc(Cc2ccccc2)n1CCCl`, the growth inhibition in assay [1] was 16.9%; in assay [2], 13.8%; in assay [3], 15.6%; in assay [4], -3.7%; in assay [5], 8.35%; in assay [6] it was 11.5%.
With `O=C1OC(=Nc2ccccc2Cl)c2ccccc21`, the growth inhibition in assay [1] is -21.6%; in assay [2] it was -21.5%; in assay [3] it was -5.05%; in assay [4] it was -9.1%; in assay [5] it was 14.5%; in assay [6], 18.3%.
As for `O=C(OCC(Cl)(Cl)Cl)N1[C@@H]2C=C[C@@H](N1C(=O)OCC(Cl)(Cl)Cl)[C@@]13CCCCC21O3` (some centres not stated), the growth inhibition in assay [1] was -55.7%; in assay [2], 5.15%; in assay [3] it was 0.45%; in assay [4] it was 1.8%; in assay [5] it was -4.95%; in assay [6] it was 1.65%.
Consider `CCN(CC)CCSc1cc(C)c2ccc(N)nc2n1`, for which the growth inhibition in assay [1] is -5.65%; in assay [2] it was -24%; in assay [3] it was 6.6%; in assay [4] it was 15.1%; in assay [5], 8.6%; in assay [6] it was -1.1%.
For `O=C1C(=Cc2ccccc2)C(=O)c2ccccc21`, the growth inhibition in assay [1] is 2.55%; in assay [2], 25.6%; in assay [3], 8.65%; in assay [4] it was -17.6%; in assay [5], 24.7%; in assay [6], 9.3%.
`Cc1ccc(S(=O)(=O)Nc2ccccc2)cc1`: the growth inhibition in assay [1] was 18%; in assay [2] it was -27.9%; in assay [3], 21%; in assay [4], -20.2%; in assay [5], 3.8%; in assay [6] it was 37.3%.
With `C1CC2(CC3(C1)SCCS3)SCCS2`, the growth inhibition in assay [1] was -0.3%; in assay [2] it was 7.2%; in assay [3] it was -0.85%; in assay [4] it was -12.3%; in assay [5], 1.55%; in assay [6] it was 0.05%.
For the compound `O=C1c2ccccc2C(=O)C2C3c4ccccc4C(c4ccccc43)C12` (configuration not stated), the growth inhibition was -60.4% in assay [1]; -61% in assay [2]; -53.8% in assay [3]; -9.2% in assay [4]; -54.7% in assay [5]; -57.5% in assay [6].
